Hits are enriched below; roughly 3.5% of the tested compounds scored in any of these assays.
FBW7 act: activators of human E3 ligase FBW7; 0.13% of 650,000 active; AID 1259310; normalized activity (activation), % at 26.1 µM; AlphaScreen FBW7–phospho-cyclin E peptide binding, activator screen; Q969H0; in the data active means normalized activity above about 1.9%;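 further: purified mutant Fbw7 with reduced substrate affinity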
Target sequence (Q969H0 whole entry, looked up): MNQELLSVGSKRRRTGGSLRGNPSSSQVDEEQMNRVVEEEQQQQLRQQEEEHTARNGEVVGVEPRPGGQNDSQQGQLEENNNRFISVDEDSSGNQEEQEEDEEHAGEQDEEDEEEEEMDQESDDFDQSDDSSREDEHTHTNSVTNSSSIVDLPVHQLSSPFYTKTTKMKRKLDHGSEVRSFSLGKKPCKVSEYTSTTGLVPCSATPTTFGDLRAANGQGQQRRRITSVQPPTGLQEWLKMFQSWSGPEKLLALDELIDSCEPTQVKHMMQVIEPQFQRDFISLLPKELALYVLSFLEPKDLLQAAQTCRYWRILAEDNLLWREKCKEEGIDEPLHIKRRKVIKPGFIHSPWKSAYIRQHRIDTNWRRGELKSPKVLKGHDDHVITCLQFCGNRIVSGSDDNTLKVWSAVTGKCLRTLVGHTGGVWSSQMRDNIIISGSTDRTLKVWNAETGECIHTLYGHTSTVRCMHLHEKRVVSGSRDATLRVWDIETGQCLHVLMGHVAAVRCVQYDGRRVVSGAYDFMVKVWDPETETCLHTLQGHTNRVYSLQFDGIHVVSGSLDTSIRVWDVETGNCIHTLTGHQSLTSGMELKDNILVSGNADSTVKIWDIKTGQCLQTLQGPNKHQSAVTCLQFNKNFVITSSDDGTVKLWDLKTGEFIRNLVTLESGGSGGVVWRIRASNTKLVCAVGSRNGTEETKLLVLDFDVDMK
TEAD-YAP block: TEAD-YAP interaction inhibition; inhibition, % at 9.12 µM; HEK-TIYL cells, TEAD-Gal4/YAP UAS-luciferase luminescence; 1.4% of 640,000 active; in the data active means inhibition above about 32%;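 further: 0% = median of test compound wells and 100% = reference inhibitor wells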
GPR151 activ: activates the human receptor GPR151. PathHunter beta-arrestin GPR151 cells, luminescence. AID 1508602. Q8TDV0. 1% of 650,000 active. activation, % at 11.2 µM; in the data active means activation above about 4.9%;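 further: 0% = median of compound wells and 100% = cells with positive control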
MITF inh: blocks human microphthalmia-associated transcription factor; AlphaScreen MITF homodimerization, bead proximity signal; inhibition, % at 2.6 µM; 0.91% of 650,000 active; AID 1259374; in the data active means inhibition above about 50%;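 further: 0% = vehicle wells with protein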
GPR151 confirm: human GPR151 activation, confirmation screen | shares compounds with GPR151 activ | GPR151 PathHunter beta-arrestin cells, luminescence, 90 min; % of EA-reagent control over plate median | activation, % at 11.2 µM | 6,700 tested, under 10 active;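 active means mean percent activation across replicates above the confirmation screen cutoff of 4.91%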
GPR119 counter: GPR119 activation, counter-screen for GPR151 activators; activation, % at 11.2 µM; shares compounds with GPR151 activ; 0.3% of 6,700 active; AID 1508611; GPR119 PathHunter beta-arrestin cells, luminescence, 90 min; 0 = compound-well median, 100 = enzyme-acceptor control;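 active means mean percent activation in the counterscreen above 29.09%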;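 further: counterscreen on off-target GPR119 to flag nonselective hits from the GPR151 activator screen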
Numbers without * were called inactive.

Results for CCOc1ccc(S(=O)(=O)NCc2ccccc2)c2ccccc12 ?
FBW7 act: 0; TEAD-YAP block: 5; GPR151 activ: -1; MITF inh: -4

What do the screens show for `COC(=O)c1c(NC(=O)c2ccc([N+](=O)[O-])cc2)sc(C(=O)N2CCOCC2)c1C`?
FBW7 act: 0; TEAD-YAP block: -1; GPR151 activ: 5.5*; MITF inh: 13; GPR151 confirm: 1; GPR119 counter: 4

What do the screens show for `Cc1ccc(C(=O)Nc2ccc(C(=O)N/N=C/c3cccc(C)n3)cc2)cc1`?
FBW7 act: 0; TEAD-YAP block: 14; GPR151 activ: 6.1*; MITF inh: 1; GPR151 confirm: 0; GPR119 counter: -3

How did COc1cccc(NC(=O)c2cccn(OCc3ccccc3F)c2=O)c1 do in these assays?
FBW7 act: 0; TEAD-YAP block: -17; GPR151 activ: 6.2*; MITF inh: -30; GPR151 confirm: 0; GPR119 counter: 6

Results for O=C(Nc1ccc2c(c1)OCO2)c1csc(N2CCN(Cc3ccc4c(c3)OCO4)CC2)n1 ?
FBW7 act: 0; TEAD-YAP block: 4; GPR151 activ: 6.4*; MITF inh: 0; GPR151 confirm: 1; GPR119 counter: 6

What do the screens show for `COC(=O)c1ccc(/C=N/Nc2ccccc2[N+](=O)[O-])cc1`?
FBW7 act: 0; TEAD-YAP block: -29; GPR151 activ: 4.9*; MITF inh: -2; GPR151 confirm: 0; GPR119 counter: -7

Results for COc1cccc(CC(=O)NCC2CCC3(CCN(Cc4ccccn4)CC3)O2)c1 (stereo not drawn) ?
FBW7 act: 0; TEAD-YAP block: 11; GPR151 activ: 0; MITF inh: -1

Results for Cc1ccccc1CNC(=O)C(=O)NCc1ccc2c(c1)OCO2 ?
FBW7 act: 0; TEAD-YAP block: 7; GPR151 activ: 5.4*; MITF inh: 2; GPR151 confirm: 0; GPR119 counter: 6

How did Cc1cc(/C=c2/sc3nc4ccccc4n3c2=O)c(C)n1-c1ccc(Cl)c(Cl)c1 do in these assays?
FBW7 act: 0; TEAD-YAP block: 7; GPR151 activ: 1; MITF inh: 5

What do the screens show for `COc1ccc(OC)c(Cc2nnc(CCC(=O)NCc3nc4ccccc4s3)o2)c1`?
FBW7 act: 0; TEAD-YAP block: -9; GPR151 activ: 6.3*; MITF inh: -6; GPR151 confirm: 1; GPR119 counter: 12

How did N#Cc1c(SCC(=O)O)nc(N2CCCCC2)c2c1CCCC2 do in these assays?
FBW7 act: 0; TEAD-YAP block: 5; GPR151 activ: 0; MITF inh: -1

How did COc1cc(C(=O)N2CCN(Cc3ccc(C)cc3)CC2)cc(OC)c1OC do in these assays?
FBW7 act: 0; TEAD-YAP block: 7; GPR151 activ: 0; MITF inh: 48

How did CC(=O)NC(c1ccco1)c1cc(Cl)c2cccnc2c1O (stereo not drawn) do in these assays?
FBW7 act: 0; TEAD-YAP block: 32; GPR151 activ: 15*; MITF inh: 76*; GPR151 confirm: 0; GPR119 counter: -8

What do the screens show for `CCOc1ccc(NC(=O)CSc2nc3ccccc3c(=O)n2NC(=O)c2ccccc2)cc1`?
FBW7 act: 0; TEAD-YAP block: 2; GPR151 activ: -2; MITF inh: -32

What do the screens show for `Cc1noc(C)c1COC(=O)Cc1coc2cc3c(cc12)CCC3`?
FBW7 act: 0; TEAD-YAP block: 2; GPR151 activ: 3; MITF inh: -9

How did Cn1c(N/N=C\c2cccc(O)c2)cc(=O)n(C)c1=O do in these assays?
FBW7 act: 0; TEAD-YAP block: 9; GPR151 activ: 3; MITF inh: 4

Results for O=C(CCC(=O)OCC(=O)c1ccc(Cl)c(Cl)c1)Nc1ccccc1 ?
FBW7 act: 0; TEAD-YAP block: -1; GPR151 activ: 5.5*; MITF inh: -1; GPR151 confirm: 1; GPR119 counter: 1

Results for COc1ccc(OC)c(/C=C2\NC(=O)N(Cc3ccc(Cl)cc3)C2=O)c1 ?
FBW7 act: 1; TEAD-YAP block: 6; GPR151 activ: 7.9*; MITF inh: 8; GPR151 confirm: 0; GPR119 counter: -5

How did CCOCCn1c(=NC(=O)Cc2ccccc2)sc2cc(NC(C)=O)ccc21 do in these assays?
FBW7 act: 0; TEAD-YAP block: 2; GPR151 activ: 0; MITF inh: -5

Results for COc1ccc(CCN(C)CCCC(C#N)(c2cc(OC)c(OC)c(OC)c2)C(C)C)cc1OC (stereo not drawn) ?
FBW7 act: 0; TEAD-YAP block: -4; GPR151 activ: 5.6*; MITF inh: -5; GPR151 confirm: -1; GPR119 counter: -14

Results for CN1CCCc2cc(C(CN)N3CCCCC3)ccc21 (stereo not drawn) ?
FBW7 act: 0; TEAD-YAP block: 12; GPR151 activ: 6.7*; MITF inh: 24; GPR151 confirm: 0; GPR119 counter: -9

How did COc1ccc(C(=O)Oc2cc3c4c(c2)C(C)=CC(C)(C)N4C(=O)C3=O)cc1OC do in these assays?
FBW7 act: 0; TEAD-YAP block: 9; GPR151 activ: 0; MITF inh: 10

What do the screens show for `NC(=O)c1cc2cc(Br)ccc2oc1=Nc1ccc(F)cc1F`?
FBW7 act: 0; TEAD-YAP block: 3; GPR151 activ: 6.9*; MITF inh: 6; GPR151 confirm: 1; GPR119 counter: 11

How did CCCCN1C(=O)C2C(C(=O)Nc3ccc(Cl)c(Cl)c3)C3C=CC2(O3)C1C(=O)NC1CCCCC1 (stereo not drawn) do in these assays?
FBW7 act: 0; TEAD-YAP block: 3; GPR151 activ: -2; MITF inh: 16

How did O=C(Nc1ncc(C(O)(C(F)(F)F)C(F)(F)F)s1)c1ccccc1Cl do in these assays?
FBW7 act: 0; TEAD-YAP block: -44; GPR151 activ: 6.6*; MITF inh: 0; GPR151 confirm: 2; GPR119 counter: 3

Results for CCOc1ccccc1NC(=O)c1cc(S(=O)(=O)NC2CCCCC2C)ccc1F (stereo not drawn) ?
FBW7 act: 0; TEAD-YAP block: -11; GPR151 activ: 1; MITF inh: 1

What do the screens show for `CC(O)CCc1nc2ccc([N+](=O)[O-])cc2[nH]1` (stereo not drawn)?
FBW7 act: 0; TEAD-YAP block: -10; GPR151 activ: 5.1*; MITF inh: 0; GPR151 confirm: -1; GPR119 counter: -4

Bioassay records as filed in PubChem BioAssay.
